Reference: PubChem BioAssay (NCATS)
Inconclusive results are not listed. The source made the active and inactive calls. The call rests on the fitted dose curve; in most records, active means well fitted inhibition curve with a large enough effect; inconclusive means small, poorly fitted or top-dose-only effect; inactive means flat fitted curve, though single readings scatter.

System: ICS
Experiment: qHTS profiling for inhibitors of Plasmodium falciparum proliferation (AID 504749); further: nearly all actives have a fitted effect of over 60% in size;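 on activity, negative = inhibition: 0% = DMSO vehicle and full inhibition = artemisinin control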
Details: P. falciparum in erythrocytes, SYBR Green DNA, 72 h; series mostly up to 28.7 µM; activity, negative = inhibition: at the top concentration
Method in brief: (§1)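 Infected RBCs, 0.3% parasitemia/2.5% Hct final; cpd 72 h, 37 C, 5% CO2; lysis buffer with saponin/triton/SYBR Green I, o/n RT dark; FI 485/535; norm. to artemisinin (0.29 uM) and DMSO.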
Potency means the concentration at half of the fitted maximal effect.

Potency, active:
OC[C@H](S)CS 2.24 µM
C(=C/c1ccccc1)/CN1CCN(C(c2ccccc2)c2ccccc2)CC1 7.94 µM

activity, negative = inhibition, inactive:
N[C@H](COP(=O)(O)O)C(=O)O 0.728%
C[N+]1(C)[C@@H]2CC(OC(=O)[C@@H](CO)c3ccccc3)C[C@@H]1[C@H]1O[C@H]12 (some centres undefined) -0.832%
COc1cc2nc(N(C)CCCNC(=O)[C@@H]3CCCO3)nc(N)c2cc1OC 7.83% [at 12.8 µM]

System: JCK
Experiment: as above
Details: P. falciparum in erythrocytes, SYBR Green DNA, 72 h; series mostly up to 28.7 µM; activity, negative = inhibition: at the top concentration
Method in brief: as §1

activity, negative = inhibition, inactive:
CC(=O)N1CCN(c2ccc(OC[C@@H]3CO[C@@](Cn4ccnc4)(c4ccc(Cl)cc4Cl)O3)cc2)CC1 1.87%
N[C@H](COP(=O)(O)O)C(=O)O 6.57%
C[N+]1(C)[C@@H]2CC(OC(=O)[C@@H](CO)c3ccccc3)C[C@@H]1[C@H]1O[C@H]12 (some centres undefined) -1.11%
C(=C/c1ccccc1)/CN1CCN(C(c2ccccc2)c2ccccc2)CC1 -9.92% [at 12.8 µM]
COc1cc2nc(N(C)CCCNC(=O)[C@@H]3CCCO3)nc(N)c2cc1OC -14.9% [at 12.8 µM]

Potency, active:
OC[C@H](S)CS 10 µM

System: N140
Experiment: as above
Details: P. falciparum in erythrocytes, SYBR Green DNA, 72 h; series mostly up to 28.7 µM; activity, negative = inhibition: at the top concentration
Method in brief: as §1

activity, negative = inhibition, inactive:
CC(=O)N1CCN(c2ccc(OC[C@@H]3CO[C@@](Cn4ccnc4)(c4ccc(Cl)cc4Cl)O3)cc2)CC1 -0.635%
N[C@H](COP(=O)(O)O)C(=O)O 17.8%
C[N+]1(C)[C@@H]2CC(OC(=O)[C@@H](CO)c3ccccc3)C[C@@H]1[C@H]1O[C@H]12 (some centres undefined) 0.0829%
C(=C/c1ccccc1)/CN1CCN(C(c2ccccc2)c2ccccc2)CC1 -11.3% [at 12.8 µM]
COc1cc2nc(N(C)CCCNC(=O)[C@@H]3CCCO3)nc(N)c2cc1OC -3.11% [at 12.8 µM]

System: P93_24
Experiment: as above
Details: P. falciparum in erythrocytes, SYBR Green DNA, 72 h; series mostly up to 28.7 µM; activity, negative = inhibition: at the top concentration
Method in brief: as §1

activity, negative = inhibition, inactive:
N[C@H](COP(=O)(O)O)C(=O)O 8.34%
C[N+]1(C)[C@@H]2CC(OC(=O)[C@@H](CO)c3ccccc3)C[C@@H]1[C@H]1O[C@H]12 (some centres undefined) 14.1%
C(=C/c1ccccc1)/CN1CCN(C(c2ccccc2)c2ccccc2)CC1 -28.3% [at 12.8 µM]
COc1cc2nc(N(C)CCCNC(=O)[C@@H]3CCCO3)nc(N)c2cc1OC 4.78% [at 12.8 µM]

System: P94_40
Experiment: as above
Details: P. falciparum in erythrocytes, SYBR Green DNA, 72 h; series mostly up to 28.7 µM; activity, negative = inhibition: at the top concentration
Method in brief: as §1

activity, negative = inhibition, inactive:
CC(=O)N1CCN(c2ccc(OC[C@@H]3CO[C@@](Cn4ccnc4)(c4ccc(Cl)cc4Cl)O3)cc2)CC1 -12.2%
OC[C@H](S)CS 0.931%
N[C@H](COP(=O)(O)O)C(=O)O 9.68%
C[N+]1(C)[C@@H]2CC(OC(=O)[C@@H](CO)c3ccccc3)C[C@@H]1[C@H]1O[C@H]12 (some centres undefined) -27.8%
C(=C/c1ccccc1)/CN1CCN(C(c2ccccc2)c2ccccc2)CC1 -26.5% [at 12.8 µM]
COc1cc2nc(N(C)CCCNC(=O)[C@@H]3CCCO3)nc(N)c2cc1OC -4.17% [at 12.8 µM]

System: PAD
Experiment: as above
Details: P. falciparum in erythrocytes, SYBR Green DNA, 72 h; series mostly up to 28.7 µM; activity, negative = inhibition: at the top concentration
Method in brief: as §1

activity, negative = inhibition, inactive:
CC(=O)N1CCN(c2ccc(OC[C@@H]3CO[C@@](Cn4ccnc4)(c4ccc(Cl)cc4Cl)O3)cc2)CC1 -28.6%
OC[C@H](S)CS -14.6%
N[C@H](COP(=O)(O)O)C(=O)O 19%
C[N+]1(C)[C@@H]2CC(OC(=O)[C@@H](CO)c3ccccc3)C[C@@H]1[C@H]1O[C@H]12 (some centres undefined) 12.3%
C(=C/c1ccccc1)/CN1CCN(C(c2ccccc2)c2ccccc2)CC1 -11% [at 12.8 µM]
COc1cc2nc(N(C)CCCNC(=O)[C@@H]3CCCO3)nc(N)c2cc1OC 4.43% [at 12.8 µM]

System: PC15
Experiment: as above
Details: P. falciparum in erythrocytes, SYBR Green DNA, 72 h; series mostly up to 28.7 µM; activity, negative = inhibition: at the top concentration
Method in brief: as §1

Potency, active:
OC[C@H](S)CS 3.16 µM

activity, negative = inhibition, inactive:
N[C@H](COP(=O)(O)O)C(=O)O -7.74%
C[N+]1(C)[C@@H]2CC(OC(=O)[C@@H](CO)c3ccccc3)C[C@@H]1[C@H]1O[C@H]12 (some centres undefined) -0.86%
C(=C/c1ccccc1)/CN1CCN(C(c2ccccc2)c2ccccc2)CC1 -28.6% [at 12.8 µM]
COc1cc2nc(N(C)CCCNC(=O)[C@@H]3CCCO3)nc(N)c2cc1OC -0.63% [at 12.8 µM]

System: PC26
Experiment: as above
Details: P. falciparum in erythrocytes, SYBR Green DNA, 72 h; series mostly up to 28.7 µM; activity, negative = inhibition: at the top concentration
Method in brief: as §1

activity, negative = inhibition, inactive:
OC[C@H](S)CS -5.7%
N[C@H](COP(=O)(O)O)C(=O)O 5.86%
C[N+]1(C)[C@@H]2CC(OC(=O)[C@@H](CO)c3ccccc3)C[C@@H]1[C@H]1O[C@H]12 (some centres undefined) 1.47%
C(=C/c1ccccc1)/CN1CCN(C(c2ccccc2)c2ccccc2)CC1 -0.529% [at 12.8 µM]
COc1cc2nc(N(C)CCCNC(=O)[C@@H]3CCCO3)nc(N)c2cc1OC -16.9% [at 12.8 µM]

System: PC49
Experiment: as above
Details: P. falciparum in erythrocytes, SYBR Green DNA, 72 h; series mostly up to 28.7 µM; activity, negative = inhibition: at the top concentration
Method in brief: as §1

activity, negative = inhibition, inactive:
CC(=O)N1CCN(c2ccc(OC[C@@H]3CO[C@@](Cn4ccnc4)(c4ccc(Cl)cc4Cl)O3)cc2)CC1 -3.51%
OC[C@H](S)CS -8.32%
N[C@H](COP(=O)(O)O)C(=O)O 15.3%
C[N+]1(C)[C@@H]2CC(OC(=O)[C@@H](CO)c3ccccc3)C[C@@H]1[C@H]1O[C@H]12 (some centres undefined) 9.04%
C(=C/c1ccccc1)/CN1CCN(C(c2ccccc2)c2ccccc2)CC1 8.43% [at 12.8 µM]
COc1cc2nc(N(C)CCCNC(=O)[C@@H]3CCCO3)nc(N)c2cc1OC 12.4% [at 12.8 µM]

System: SC27B
Experiment: as above
Details: P. falciparum in erythrocytes, SYBR Green DNA, 72 h; series mostly up to 28.7 µM; activity, negative = inhibition: at the top concentration
Method in brief: as §1

activity, negative = inhibition, inactive:
CC(=O)N1CCN(c2ccc(OC[C@@H]3CO[C@@](Cn4ccnc4)(c4ccc(Cl)cc4Cl)O3)cc2)CC1 -8.42%
OC[C@H](S)CS -0.169%
N[C@H](COP(=O)(O)O)C(=O)O 7.74%
C[N+]1(C)[C@@H]2CC(OC(=O)[C@@H](CO)c3ccccc3)C[C@@H]1[C@H]1O[C@H]12 (some centres undefined) 10.4%
C(=C/c1ccccc1)/CN1CCN(C(c2ccccc2)c2ccccc2)CC1 -5.83% [at 12.8 µM]
COc1cc2nc(N(C)CCCNC(=O)[C@@H]3CCCO3)nc(N)c2cc1OC -3.32% [at 12.8 µM]
